Measured values as given in PubChem BioAssay AID493169 (National Center for Advancing Translational Sciences (NCATS), 2011).
Records with an inconclusive call do not appear. Unmarked numbers belong to inactive results. The source made the active and inactive calls. The call rests on the fitted dose curve; in most records, active means well fitted inhibition curve with a large enough effect; inconclusive means small, poorly fitted or top-dose-only effect; inactive means flat fitted curve, though single readings scatter.

Assay: CHOP2 Reporter Counterscreen Assay for Inhibitors of Ubiquitin-specific Protease USP2a;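 further: activated enterokinase alone at 50 pM in a cell-free format rather than USP2a or CHOP2; nearly all actives have a fitted effect of over 55% in size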
Conditions: purified enterokinase, fluorogenic substrate, 485/531 nm; series mostly up to 38.3 µM; activity change, negative = inhibition: at the top concentration
Excerpt: NIH Molecular Libraries Probe Centers Network [MLPCN] NIH Chemical Genomics Center [NCGC] MLPCN Grant: XO1-MH079852-01 PI Name: Nicholson, Ben. Progenra Inc, Malvern, PA NCGC Assay Overview: Homeostasis of cellular proteins is maintained through a combination of synthesis and degradation. The pathway that accounts for the majority of protein degradation is the ubiquitin-proteasomal pathway. Ubiquitin (Ub) is highly conserved in all cells and the generation of a multi-Ub chain typically targets proteins for degradation by the proteasome. However, ubiquitination is highly reversible and dynamic. Deubiquitination, the reverse process, is catalyzed through the action of enzymes referred to as isopeptidases or deubiquitinating enzymes (DUBs). This group of enzymes is collectively responsible for maintaining adequate pools of free ubiquitin and regulating the ubiquitination status of cellular proteins. The class of DUBs referred to as the ubiquitin-specific proteases (USP) family functions endoproteolytically to cleave Ub chains from a wide range of protein substrates. USP2a deubiquitinates fatty acid synthase (FASN) which has recently been identified as an emerging oncology target. To identify inhibitors of USP2a a cell-free assay was employed. This assay is a counterscreen against the reporter enzyme used to measure USP2a activity in the primary qHTS assay. The reporter enzyme is a protease (enterokinase, EK; EC 3.4.21.9), which is activated when a Ub sequence is cleaved by USP2a. The counterscreen assay is performed in the same buffer and conditions as the primary USP2a coupled assay but uses fully activated EK alone. The assay gives a fluorescent read-out at excitation/emission wavelengths of 485/531. The assay was provided by Progenra, Inc. and has been licensed for sale by LifeSensors, Inc.
NCGC Assay Protocol: The assay buffer, prepared fresh at the day of the assay, contains 20mM Tris-HCl pH 8.0, 2mM CaCl2, 2mM beta-Mercaptoethanol, 0.05% CHAPS. 3uL of 100 pM EK (50 pM final) was dispensed into a medium-binding black solid Kalypsys 1,536 well plate using the Kalypsys dispenser. The assay plate was then pinned with 23nL compounds in DMSO with the Kalypsys pintool in columns 5-48 (0.3% final DMSO concentration). The negative control was buffer/DMSO only in column 3. The assay plate is incubated at RT for 30min. Subsequently, 3uL of reporter substrate (25nM final) were dispensed into the plate using the Kalypsys dispenser. Plates were read after 10 min at RT on a ViewLux (Perkin Elmer) plate reader using the following wavelengths: Ex 485nm /Em 531nm. Data were normalized to the AC100 inhibition (buffer alone). Concentration-response curves were fitted to the normalized data and the concentration-response curves were then classified based on curve quality (r2), response magnitude and degree of measured activity. The time zero reading was used to flag fluorescence artifacts.
On the % scale 0 is the no-effect control and ±100 the full control effect; potency means the concentration at half of the fitted maximal effect.

| Compound | activity change, negative = inhibition | Potency |
| --- | --- | --- |
| O=C(Nc1ccc(Oc2ccc(Cl)cc2)cc1)c1ncn[nH]1 | 4.42% |  |
| CCOC(=O)C1=CN(Cc2cccc(F)c2)S(=O)(=O)NC1c1ccc(Br)cc1F (stereo not given) | -6.87% |  |
| O=C(Nc1nnc(-c2cccs2)o1)c1cccc(Oc2ccccc2)c1 | -2.38% |  |
| COc1cc(C(=O)OC2CCCCC2=O)cc(OC)c1C (stereo not given) | -5.18% |  |
| CCc1cc(C(=O)N=Nc2c(O)[nH]c3ccc([N+](=O)[O-])cc23)c2ccccc2n1 |  | 8.91 µM (active) |
| CC1Cc2ccccc2N1C(=O)Cn1c(=O)oc2cc(S(=O)(=O)NC3CCCC3)ccc21 (stereo not given) | -0.985% |  |
| CC(C)CCn1c(CN2CCN(C(=O)c3ccco3)CC2)nc2c1c(=O)n(C)c(=O)n2C | 12.8% |  |
| CC(C)(C)C1CCC2(CC1)Nc1cccc3cccc(c13)N2 | -1.38% |  |
| CC1(C)CC(=O)C2=C(C1)Oc1ncn(CCCO)c(=N)c1C2c1ccccc1 (stereo not given) | -1.64% |  |
| COc1cc(C(=O)OCC(=O)Nc2c(F)c(F)c(F)c(F)c2F)cc(OC)c1OC | -0.4% |  |
| O=C(CSc1nc2ccccc2c(=O)n1CC1CCCO1)NCc1ccccc1 (stereo not given) | -3.39% |  |
| CCSc1nc(N2CCCCC2)c2c(c1C#N)CCCC2 | 0.66% |  |
| OCCN(Cc1ccccc1)c1ncnc2sccc12 | 2.84% |  |
| CCN(CC(=O)Nc1ccc(NC(C)=O)cc1)C(=O)c1ccc(N2CCC(C)CC2)c([N+](=O)[O-])c1 | -7.26% |  |
| C#CCOCCOCCOCCNc1nc(N2CCN(C(=O)CCCCCCCCCCNC(=O)Cn3cc(CCCCCN)nn3)CC2)nc(N2CCN(C(=O)CCCCCCCCCCNC(=O)[C@H](CO)n3cc(CCCCCN)nn3)CC2)n1 |  | 11.2 µM (active) |
| COc1cccc(C(=O)NCc2ccc3[nH]c(C)cc3c2)c1 | 3.71% |  |
| COc1ccc(C(=O)CSc2nnc(-c3ccco3)c(-c3ccco3)n2)cc1 |  | 6.31 µM (active) |
| COc1ccc(OCC(=O)NCCNC(=O)c2cccnc2)cc1 | 3.16% |  |
| O=C1CC(c2ccc(Cl)cc2)SC(N(c2ccccc2)c2ccccc2)=N1 (stereo not given) | 1.87% |  |
| COc1ccc(N(C(=O)C(C)C)S(=O)(=O)c2ccc(Cl)cc2)cc1 | -1.76% |  |

| Compound | activity change, negative = inhibition | Potency |
| --- | --- | --- |
| Cc1c(NC(=O)c2ccc(COc3ccc4ccccc4c3)o2)c(=O)n(-c2ccccc2)n1C | -9.92% |  |
| N#Cc1c(-c2cccs2)nc(SCc2ccc(Cl)cc2)[nH]c1=O | -21.8% |  |
| Cc1cccc2c1N(CCCOc1ccc(C(C)(C)C)cc1)C(=O)C2=O | -1.62% |  |
| Cc1cc(C)c2c(N=CN(C)C)c(C(=O)N3CCN(c4ncccn4)CC3)sc2n1 | 3.03% |  |
| CNC(=O)NC(=O)CSc1ccc(NC(C)=O)cc1 | -0.346% |  |
| CCCCCCCCCS(=O)(=O)N/N=C/c1cccc([N+](=O)[O-])c1 | -2.63% |  |
| Cc1ccc(C)c(S(=O)(=O)N2CCN(C(=O)/C=C/c3ccco3)CC2)c1 |  | 11.2 µM (active) |
| FC(F)Sc1ccc(NC(=S)NC2CCCCC2)cc1 | -0.892% |  |
| CN(C)S(=O)(=O)c1cccc(NC(=S)NNC(=O)c2cc3ccccc3cc2O)c1 | -15.3% |  |
| COc1ccc(Cl)cc1C(=O)Nc1cccc(-c2ccc3nncn3n2)c1 |  | 10 µM (active) |
| CC(C)(C)C1CCC(=NNC(=O)CN(c2ccccc2)S(C)(=O)=O)CC1 (stereo not given) | -1.54% |  |
| CCN(CC)CCNc1nc(-c2ccccc2)c2c(c1C#N)CC(C)(C)OC2 | 5.06% |  |
| COCCn1c(SCC(=O)Nc2cc(C)on2)nnc1-c1ccccc1 | -0.447% |  |
| O=C(CCc1nc(-c2ccccc2F)no1)NC1CCCCCC1 | 1.18% |  |
| N#Cc1c(Nc2ccc(Cl)cc2)s[nH]c1=O | -3.6% |  |
| COC(=O)C1CCN(C(=O)COC(=O)CC(NC(N)=O)c2ccc(Cl)cc2)CC1 (stereo not given) | 2.03% |  |
| CS(=O)(=O)c1ccc(C(=O)Nc2nc(-c3ccco3)c(-c3ccco3)s2)cc1 | -26.3% |  |
| O=C(Cn1cnc2sc(-c3ccccc3)cc2c1=O)NCc1ccco1 |  | 10 µM (active) |
| O=C(CSCc1cnn(-c2ccccc2)c1-n1cccc1)NCC1CCCO1 (stereo not given) | 4.45% |  |
| O=C(Nc1ccccc1)Nc1snnc1C(=O)Nc1cccc(O)c1 | -8.36% |  |
